HSP90 inh: HSP90 inhibitors, primary screen, cell lysate, luminescence; Heat shock protein HSP 90 (rabbit reticulocyte lysate; luciferase refolding); Rabbit reticulocyte lysate, luciferase refolding luminescence, 3 h; inhibition, % at 5.6 µM; 290,000 tested, 0.91% active; AID 1789, 2009;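 active = inhibition above the screen-wide mean plus 3 SD, computed separately per campaign, cut at about 16% in these data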;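 note: 0% = DMSO wells and 100% = 60 µM geldanamycin wells; inhibitors lower the luminescence because luciferase stays unfolded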
TROY NFkB inh: inhibitors of TROY-driven NF-kB signaling, primary screen, Q293 LMP1-TROYcd cells, NF-kB luciferase, uHTS; Q293 LMP1-TROYcd NF-kB luciferase reporter, 4 h; inhibition, % at 10 µM; 360,000 tested, 0.98% active;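 active = compounds whose plate-normalised and pattern-corrected inhibition of the luciferase reporter signal at the single screening dose is 50% or more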
aSyn 5UTR inh: MLPCN primary screen, SNCA 5' untranslated region; AID 1813, 2009; alpha-synuclein 5'UTR reporter, inhibitor activity; 300,000 tested, 0.82% active; inhibition, % (tested at 7.5 µM); in the data active = inhibition above about 60%;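 note: H4 neuroglioblastoma cells stably carrying SNCA 5'UTR luciferase fusion; 0% = DMSO wells and 100% = positive control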
TRAIL sens C8: viability loss with TRAIL in NB7+C8 cells, primary screen, TRAIL sensitizer project, cell-based, ATPlite luminescence | inhibition (viability loss, TRAIL sensitization), % at 10 µM | 360,000 tested, 1% active;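 active = compounds causing at least 50% loss of cell viability in the single-dose screen, relative to plate controls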
TWEAK Fn14 block: inhibitors of TWEAK-Fn14 signaling, primary screen, luciferase reporter cells, uHTS. TWEAK-stimulated Fn14 reporter cells, luciferase luminescence, 8 h. inhibition, % at 10 µM. AID 1159606, 2016. 360,000 tested, 2% active; in the data active = inhibition above about 50%
HIF-2a inh: HIF-2a reporter inhibitors, primary screen, luminescence, 786-0 RCC cells. 786-0 RCC cells HIF-2a reporter, luciferase luminescence, overnight. inhibition, % at 18.8 µM. 360,000 tested, 0.72% active;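 active = inhibition of the luminescence signal of 40% or more relative to plate controls, in a single-dose primary screen at 18.75 µM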
* = called active by the depositor; / = no result shown. Sampled rows, rich in hits. Any-hit rate of the full collection: about 3.9%.

SMILES	HSP90 inh	TROY NFkB inh	aSyn 5UTR inh	TRAIL sens C8	TWEAK Fn14 block	HIF-2a inh
CN1/C(=C\C(=S)NC(=O)c2ccc([N+](=O)[O-])cc2)C(C)(C)c2ccccc21	-4.8	-27.3	-20.0	1.1	58.2*	25.0
O=C(Nc1ccc(N2CCN(C(=O)c3ccccc3)CC2)cc1)c1ccc2c(c1)OCO2	5.8	0.6	35.8	18.1	0.3	-21.9
CC1=NN(c2ccc(Cl)cc2)C(=O)C1C(c1cccc(O)c1)c1c(C)[nH]n(-c2ccc(Cl)cc2)c1=O (stereo not drawn)	11.4	39.9	10.1	3.7	50.0*	-1.5
Cc1nc(Cl)c(C(=O)NCc2ccccc2)c(C)c1Cl	-0.3	10.8	-4.9	13.1	-8.2	-5.5
COC(=O)[C@]12CCCCC=C1N(CCc1ccc(OC)c(OC)c1)C(=O)[C@H](CC(=O)N1CCCCC1)C2	/	/	/	-2.9	/	13.4
COc1ccc(NC(=O)c2cc(-c3cc(C)cc(F)c3)n[nH]2)cc1OC	/	-6.2	/	5.3	-19.1	-21.1
COCCNc1nc(N)c([N+](=O)[O-])c(NC2CCCCC2)n1	0.4	-5.5	67.7*	-19.1	0.3	-117.1
Cc1cccc(C)c1OCC(O)CN1CCC(CN2C(=O)c3cccc4cccc(c34)C2=O)CC1 (stereo not drawn)	-2.5	22.0	-7.1	20.4	61.5*	29.1
Fc1cccc(Cl)c1CNc1ccc(N2CCCC2)cc1	4.0	17.4	-6.9	13.3	56.9*	-39.9
CCc1ccc2oc(C(=O)Nc3cccnc3)c(C)c2c1	3.4	-19.8	-220.4	42.0	-7.5	-255.9
CC1(C)OC(=CC=Nc2ccc(Cl)cc2)OC1(C)C	11.9	-2.6	102.9*	0.8	-9.0	-7.2
CCN1C(=O)C(=Cc2cccc(OC)c2Oc2ccc([N+](=O)[O-])cc2[N+](=O)[O-])SC1=S	3.9	-8.9	80.3*	34.5	90.9*	5.8
Cc1ccc2c(c1)N=C(c1ccccc1)CC(C(Cl)Cl)=N2	11.5	-9.9	-74.2	58.3*	40.4	-202.1
CC(C)=CC(O)C/C(C)=C/COc1ccc2ccc(=O)oc2c1 (stereo not drawn)	/	8.2	-48.4	17.4	83.5*	-2.5
CC(C)c1cc(Cn2c3ccccc3c(=O)n2C(C)Cn2cc(COc3ccccc3)nn2)on1 (stereo not drawn)	/	/	/	-12.4	/	6.3
COc1ccc(N/N=C(/N=Nc2nc(C)cc(=O)[nH]2)c2ccccc2)cc1	-2.4	-30.1	85.1*	53.2*	-37.1	-197.9
CCOc1ccc2c(c1)OC(c1ccc(C)cc1)(C(F)(F)F)NC2=O (stereo not drawn)	4.2	-0.7	95.8*	12.5	13.7	-36.8
C=CCCC(=O)N1C[C@H]2CON(C)[C@H]2C[C@H]1c1ccc(N2CCCCC2)cc1	/	-24.9	/	22.9	7.9	0.8
CCCS(=O)(=O)NC(=O)C1(C)CCN(C(=O)c2ccc3c(c2)OCO3)C1 (stereo not drawn)	/	-0.5	/	-6.4	6.4	3.2
Cn1nccc1C(=O)Nc1ccc(S(=O)(=O)N2CCCC2)cc1	-4.3	6.5	0.5	-6.2	1.3	-2.9
O=C(NCc1ccccn1)C1CCCN(S(=O)(=O)c2cc(Cl)ccc2Cl)C1 (stereo not drawn)	/	-13.9	/	55.8*	3.0	10.2
CCC(=NNS(=O)(=O)c1ccc(C)cc1)c1ccc(OC)c(C)c1	/	-10.2	/	10.4	-25.1	6.1
N#C/C(=C/c1ccc(N2CCCCC2)o1)c1cccc(F)c1	5.9	22.4	-333.7	17.1	-2.6	-339.3
CC(=O)Nc1ccc(S(=O)(=O)NCCC(=O)N2CCc3ccccc32)cc1	-2.0	-0.1	19.8	-6.9	-1.5	11.7
CC(c1ccco1)N(C(=O)COc1ccc(Cl)cc1Cl)c1ccccn1 (stereo not drawn)	41.5*	62.2*	47.7	56.5*	84.2*	-45.7
SMILES	HSP90 inh	TROY NFkB inh	aSyn 5UTR inh	TRAIL sens C8	TWEAK Fn14 block	HIF-2a inh
CC1(C)CC(=O)C(C=NCCCO)=C(O)C1	3.8	-3.4	-25.2	17.4	81.4*	-11.8
C/C(=N\Nc1ncnc2sc(C)c(C)c12)c1ccccn1	13.4	23.4	104.9*	8.2	73.1*	-388.8
CCc1nc2c(OCCC3CCCCC3)cccn2c1N(C)C(=O)c1ccc(C)cc1	/	7.2	/	9.7	8.0	13.5
NC(=O)c1cccc(Nc2nc(C(N)COCc3ccccc3)cs2)n1 (stereo not drawn)	/	-8.3	/	0.4	-24.2	7.1
COc1ccc(C)cc1NC(=O)NC1CC(=O)N(c2ccc3c(c2)OCCO3)C1 (stereo not drawn)	/	-2.5	/	2.0	4.7	21.3
CN(C)CCNC(=O)C(=O)c1c(-c2ccccc2)cc2ccccn12	3.5	-1.1	-24.7	-12.1	17.3	3.7
Cc1cc(SCC(=O)N/N=C/c2ccccc2C(=O)O)c(C)cc1Br	-5.2	6.1	4.9	-9.6	18.5	5.1
O=[N+]([O-])c1ccccc1CSc1ccccn1	1.3	-1.7	-0.9	-4.2	-25.1	-34.6
O=C1O[C@@H](c2ccccc2)C[C@@H](O)C(=O)CCCc2ccccc21	/	11.4	/	-6.4	0.2	-15.4
CC1CCc2c(sc(/N=C/c3ccco3)c2C(N)=O)C1 (stereo not drawn)	4.5	-11.4	-125.2	62.7*	-15.3	-273.9
Cc1cc(C)n(C(C)CC(=O)Nc2ccc3c(c2)OCCO3)n1 (stereo not drawn)	2.3	42.8	-35.6	5.6	60.8*	21.9
O=C(c1ccccc1)c1coc2c1C(=O)c1ccccc1C2=O	6.6	33.4	-80.5	4.7	68.1*	-113.7
N#Cc1ccccc1NC(=O)COC(=O)/C=C/c1cn(-c2ccccc2)nc1-c1ccc(Cl)cc1	0.0	-16.6	/	61.0*	12.5	15.0
CCN1CCN(Cc2ccc(NC(=O)c3ccc(C)c(NC(=O)C4=NN(c5ccccc5)C(=O)C4)c3)cc2C(F)(F)F)CC1	/	-2.3	18.9	6.5	-11.1	-13.2
CC(=O)NC(c1ccc(F)c(F)c1)c1nc(-c2cccs2)cs1 (stereo not drawn)	/	-9.9	/	-7.7	-27.1	-7.4
C=CCn1c(N)c(C(=O)NCC2CCCO2)sc1=S (stereo not drawn)	7.3	-14.0	2.9	-1.4	-15.0	-3.4
O=C(/C=C/c1ccccc1Cl)c1ccccc(=O)c1O	4.6	37.2	-37.2	23.7	35.0	9.5
CCN1C(=O)[C@H]2[C@@H](c3ccc(C(F)(F)F)cc3)N[C@]3(CCCN(Cc4ccccc4)C3=O)[C@H]2C1=O	/	-1.8	/	-3.3	-7.1	-7.2
COCCNC(=O)C1CCCN(Cc2cccc(C#N)c2)CC1 (stereo not drawn)	/	4.9	/	0.6	11.3	4.7
CC(C)NC(=O)Nc1ccc2c(c1)C(=O)N([C@H](C)CO)C[C@H](C)[C@@H](CN(C)Cc1ccc(C(F)(F)F)cc1)OCCCC[C@H](C)O2	/	-3.3	/	4.4	-4.8	-7.9
Clc1cccc(Nc2ncnc3ccc(Br)cc23)c1	2.2	42.4	-51.3	13.6	63.1*	22.7
CCOC(=O)c1oc2ccccc2c1CSc1nnc(-c2ccco2)o1	-3.9	1.9	-7.5	-6.0	58.5*	13.7
CSCCC(NC(=O)OC(C)(C)C)C(=O)Oc1ccc2c(=O)c(-c3ccc4c(c3)OCCO4)coc2c1 (stereo not drawn)	3.9	-11.6	/	55.7*	49.2	-106.8

Screening results: PubChem BioAssay, several laboratories
